Potency and activity (max response) data for 17 compounds are collected here from PubChem BioAssay (NCATS).

Test [1] in a line: Viability qHTS for spleen associated tyrosine kinase inhibitor (SYKi) naive MV4-11 cells (AID 1963823). Also: nearly all actives have a fitted effect of over 40% in size. An outline of the steps:
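SYKi-naive MV4-11 AML cells, 500 per well, were exposed to library compounds for 72 hr at 37 C, 5% CO2. Viability was then read by CellTiter-Glo luminescence after 10 min at room temperature.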

A short description of test [2]: Viability qHTS for spleen associated tyrosine kinase inhibitor (SYKi) drug resistant MV4-11 cells (AID 1963824). Also: nearly all actives have a fitted effect of over 35% in size. The essentials:
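SYK-inhibitor-resistant MV4-11 AML cells were seeded at 500 per well onto compound and cultured 72 hours (37 °C, 5% CO2). CellTiter-Glo was then added, and after 10 min at room temperature, luminescence gave viability.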

Test [3] is described as follows: Cellular viability qHTS for adrenocortical cancer (ACC) cell line NCI-H295R (AID 1963990). Also: nearly all actives have a fitted effect of over 60% in size. An outline of the steps: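 Viability of NCI-H295R after 48 h of treatment (final up to 46 uM) measured through cellular ATP luminescence.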
Test [4] can be described thus: Quantitative highthroughput screen to assess conditional lethalithy of NOMO1 cells grown in RPMI1640 with untreated serum (RPMI+s) (AID 1963876). Also: nearly all actives have a fitted effect of over 35% in size.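 As to Viability: 100% = DMSO wells and 0% = empty wells without cells.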 An outline of the steps:
(§1)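 Each medium arm—HPLM with 10% dialyzed FBS, or RPMI1640 with 5 mM glucose and 10% untreated or dialyzed FBS—was screened against an 11-point, 3-fold compound titration for 48 h at 37 °C, with CellTiter-Glo luminescence as endpoint.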

The nature of test [5]: Quantitative highthroughput screen to assess conditional lethalithy of NOMO1 cells grown in RPMI1640 with dialyzed fetal bovine serum (RPMI+ds) (AID 1963877). Also: nearly all actives have a fitted effect of over 30% in size.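 As to Viability: series mostly up to about 46 µM; 100% = DMSO control wells and 0% = empty wells.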 The essentials:
as §1

The nature of test [6]: Quantitative highthroughput screen to assess conditional lethalithy of NOMO1 cells grown in Human Plasma-Like Medium with dialyzed fetal bovine serum (HPLM+ds) (AID 1963878). Also: nearly all actives have a fitted effect of over 35% in size.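 As to Viability: 100% = DMSO wells and 0% = empty wells on each plate.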 The essentials: as §1
Test [7] in a line: Quantitative highthroughput screen to assess conditional lethalithy of P12 Ichikawa cells grown in Human Plasma-Like Medium with dialyzed fetal bovine serum (HPLM+ds) (AID 1963879). Also: nearly all actives have a fitted effect of over 35% in size. As to Viability: series mostly up to about 46 µM. The conditions noted are these: Potency: viability. An outline of the steps:
as §1

The nature of test [8]: Quantitative highthroughput screen to assess conditional lethalithy of P12 Ichikawa cells grown in RPMI1640 with dialyzed fetal bovine serum (RPMI+ds) (AID 1963880). Also: nearly all actives have a fitted effect of over 35% in size.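 As to Viability: 100% = DMSO wells and 0% = empty wells on each plate.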 Particulars: Potency: P12-Ichikawa viability. The essentials:
as §1

Test [9] is described as follows: Quantitative highthroughput screen to assess conditional lethalithy of P12 Ichikawa cells grown in RPMI1640 with untreated serum (RPMI+s) (AID 1963881). Also: nearly all actives have a fitted effect of over 35% in size.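 As to Viability: series mostly up to about 46 µM; 100% = DMSO wells and 0% = empty wells without cells.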 The conditions noted are these: Potency: viability. The essentials:
as §1

Test [10] is described as follows: Cellular viability qHTS for adrenocortical cancer (ACC) cell line SW-13 (AID 1963989). Also: nearly all actives have a fitted effect of over 65% in size.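 As to activity (max response): cells grown in serum-free medium with ITS supplement; % is scaled to controls: 0 for no effect and ±100 for the full control effect.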 Particulars: SW-13 ACC cells viability, CellTiter-Glo, 48 h; activity (max response): stronger effect = lower value. The essentials: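 Here, serum-free SW-13 cultures were dosed up to 46 uM. Following 48 h, ATP-dependent luminescence (CellTiter-Glo) reported viable cells, and logistic modeling produced IC50 values.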

A short description of test [11]: Quantitative highthroughput screen to assess conditional lethalithy of SEM cells grown in Human Plasma-Like Medium with dialyzed fetal bovine serum (HPLM+ds) (AID 1963882). Also: nearly all actives have a fitted effect of over 35% in size. As to Viability: series mostly up to about 46 µM. The essentials: as §1
Test [12] in a line: Quantitative highthroughput screen to assess conditional lethalithy of SEM cells grown in RPMI1640 with unreated serum (RPMI+s) (AID 1963883). Also: nearly all actives have a fitted effect of over 35% in size.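 As to Viability: 100% = DMSO wells and 0% = empty wells without cells.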 An outline of the steps: as §1
A short description of test [13]: Quantitative highthroughput screen to assess conditional lethalithy of SEM cells grown in RPMI1640 with dialyzed fetal bovine serum (RPMI+ds) (AID 1963884). Also: nearly all actives have a fitted effect of over 35% in size.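 As to Viability: series mostly up to about 46 µM; 100% = DMSO control wells and 0% = empty wells without cells.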 The essentials:
as §1

Each structure is given as a SMILES string. Where “and” joins values, the source holds several entries; their conditions need not be identical. Equal entries are not always repeated. Records with an inconclusive call do not appear. Calls of active or inactive are those of the source. Calls follow the shape of the dose curve; as a rule, active = well fitted curve in the direction sought with a large enough effect; inconclusive = small, poorly fitted or top-dose-only effect, or another doubt; inactive = no such curve, though single readings can be large; an effect the other way counts as inactive or inconclusive.
Potency is read from the fitted curve at half-maximal effect.

In the case of `CC(C)Oc1ccc(-c2nc(-c3cccc4c3CC[C@@H]4NCCO)no2)cc1C#N`, the Potency in test [1] is 11.8 µM (active); in test [2] it was 11.8 µM (active); in test [3], 28.2 µM (active).

In the case of `O=C(O)c1ccccc1C(=O)Nc1ccc(-c2ccccc2)cc1`, the Potency result in test [1], in [4], in [5], in test [6], in test [7] and in [8] was “inactive” throughout. The Potency result in test [9] and in test [3] was “inactive” throughout. In test [10], the activity (max response) is -5.47% (inactive).

Regarding `CCN(C)C(=O)Oc1cccc([C@H](C)N(C)C)c1`, the Potency entry in [1], in [4], in test [5], in test [6], in test [7] and in [8] was “inactive” throughout. For the same compound, the Potency entry in test [9], in [11], in test [12], in test [13] and in test [3] was “inactive” throughout. Further, in test [10], the activity (max response) was 11.5% (inactive).

On to `Oc1ccc(C2=Cc3ccc(O)cc3OC2)cc1`, for which the Potency was 0.417 µM (active) in test [1]; 9.35 µM (active) in test [4]; 11.8 µM (active) in test [5]; 9.35 µM (active) in test [6]; 2.96 µM (active) in test [7]; 2.64 µM (active) in test [8]. The Potency in [9] is 2.96 µM (active); in test [11] it was 2.96 µM (active); in test [12], 3.32 µM (active); in test [13], 3.72 µM (active); in [10], 7.08 µM (active); in test [3], 11.2 µM (active).

In the case of `CC(=O)N(C)C1(c2ccccc2)CCN(CCC[C@]2(c3ccc(Cl)c(Cl)c3)CCCN(C(=O)c3ccccc3)C2)CC1`, the Potency was 4.11 µM (active) in test [1]; 1.87 µM (active) in [4]; 1.87 µM (active) in test [5]; 0.526 µM (active) in test [6]; 2.96 µM (active) in test [7]; 7.43 µM (active) in test [9]. In addition, the Potency in test [11] was 0.662 µM (active); in test [12], 0.743 µM (active); in test [13], 1.05 µM (active).

As to `CCOC(=O)[C@H](CCc1ccccc1)N[C@H]1CS[C@H](c2cccs2)CN(CC(=O)O)C1=O`, the Potency in test [1] is 7.42 µM (active); in test [4] it was 10.5 µM (active); in test [5] it was 13.2 µM (active); in test [6] it was 5.26 µM (active); in test [7], 8.33 µM (active); in test [8] it was 14.8 µM (active). For the same compound, in test [9], the Potency was 9.35 µM (active). Besides, the Potency result in test [13] and in test [3] was “inactive” throughout. The activity (max response) in test [10] is 6.33% (inactive) and 0.504% (inactive).

As to `CN1C[C@H]2c3ccccc3Oc3ccc(Cl)cc3[C@@H]2C1`, the Potency was 26.6 µM (active) in test [1], 26.4 µM (active) in test [12] and 23.5 µM (active) in test [13]. In addition, the Potency result in [4], in test [5], in [6], in [7], in test [8] and in test [9] was “inactive” in each case. Besides, in [10], the activity (max response) was -18.3% (inactive).

As to `N[C@@H](CC(=O)N1CCn2c(nnc2C(F)(F)F)C1)Cc1cc(F)c(F)cc1F`, the Potency result in [1], in test [4], in [5], in test [6], in test [7] and in test [8] was “inactive” throughout. The Potency result in [9] and in [3] was “inactive” throughout. For the same compound, the activity (max response) in [10] was -2.25% (inactive).

Take `C[C@](Cc1c[nH]c2ccccc12)(NC(=O)OC1C2CC3CC(C2)CC1C3)C(=O)NC[C@H](NC(=O)CCC(=O)O)c1ccccc1` (some centres undefined): the Potency entry in test [1], in test [4], in [5], in test [6], in test [7] and in test [8] was “inactive” in each case. In addition, the Potency entry in test [9], in [12] and in test [3] was “inactive” throughout. Moreover, the activity (max response) in test [10] is 0.678% (inactive).

As for `COCCn1c2c([n+](Cc3cnccn3)c1C)C(=O)c1ccccc1C2=O`, the Potency in test [1] was 0.0093 µM (active); in test [4], 0.132 µM (active); in test [5] it was 0.105 µM (active); in test [6], 0.0662 µM (active); in test [7], 0.235 µM (active); in [8], 0.187 µM (active). The Potency in test [11] is 0.0166 µM (active); in [12] it was 0.0662 µM (active); in test [3], 2.82 µM (active).

As to `COc1cc2c(cc1OC)-c1cc(=Nc3c(C)cc(C)cc3C)n(C)c(=O)n1CC2`, the Potency is 9.44 µM (active) in [1], 10.6 µM (active) in test [2] and 20.6 µM (active) in test [3].

Take `Cc1cn2cc(C(=O)N(C)CCO)cc(N[C@@H]3CCOc4cccc(C)c43)c2n1`: the Potency in [1] is 2.95 µM (active). The Potency entry in [4], in test [5], in test [6], in test [7], in test [8] and in test [9] was “inactive” in each case. For the same compound, the Potency result in test [12], in [13] and in [3] was “inactive” throughout. The activity (max response) in test [10] was -15% (inactive).

Turning to `CC(O)C1C(=O)N2C(C(=O)O)=C(SC3CNC(C(=O)N(C)C)C3)C(C)C12` (centres undefined), the Potency result in [1], in [4], in test [5], in test [6], in [7] and in [8] was “inactive” throughout. The Potency result in test [9], in test [11] and in test [12] was “inactive” in each case.

For `C[C@H](NC(=O)Cc1cc(F)cc(F)c1)C(=O)N[C@@H]1C(=O)N(C)c2ccccc2-c2ccccc21`, the Potency entry in test [1] is “inactive”. Besides, the Potency in test [4] is 11.8 µM (active); in test [5], 14.8 µM (active); in test [6], 4.69 µM (active); in test [7], 2.64 µM (active); in [8], 7.43 µM (active); in [9], 7.43 µM (active). Further, the Potency was 4.18 µM (active) in test [11], 1.18 µM (active) in test [12] and 3.32 µM (active) in test [13]. Also, the activity (max response) in test [10] was -7.45% (inactive).

Take `O=C1c2cccc(O)c2C(=O)c2c(O)cc(CO)cc21`: in [1], the Potency was 8.33 µM (active). Further, the Potency result in [4], in test [5], in test [6], in test [7], in [8] and in [9] was “inactive” throughout. For the same compound, the Potency entry in test [11], in [12], in test [13] and in [3] was “inactive” in each case. Further, in test [10], the activity (max response) was 13.5% (inactive).

Take `C[C@H](NC(=O)[C@@H](O)c1cc(F)cc(F)c1)C(=O)N[C@@H]1C(=O)N(C)c2ccccc2-c2ccccc21`: the Potency result in test [1], in test [4], in test [5], in [6], in test [7] and in test [8] was “inactive” in each case. In addition, the Potency result in [9] and in test [3] was “inactive” throughout. For the same compound, the activity (max response) in test [10] was -11.3% (inactive).

Regarding `CN1C(C(=O)Nc2ccccn2)=C(O)c2sc(Cl)cc2S1(=O)=O`, the Potency entry in test [1], in test [4], in test [5], in [6], in [7] and in test [8] was “inactive” in each case. Moreover, the Potency result in test [9], in [11], in test [13] and in test [3] was “inactive” in each case. For the same compound, in test [10], the activity (max response) was -21.7% (inactive).
